Source: PubChem BioAssay AID2315 (National Center for Advancing Translational Sciences (NCATS), 2010)
The whole screen tested about 290,000 compounds, of which about 27,000 (9.3%) were called active. The entries come from a sample that favours actives as a whole. Values without a mark were called inactive. Cut-off read from the data, not from the text of the source: active = inhibition mostly above about 28% (no sharp cut-off); inactive = mostly below about 43%.

Assay: A qHTS for Small Molecule Inhibitors of Shiga Toxin; note: 0% is about no effect
Conditions: Vero cells, Shiga toxin protein synthesis inhibition reporter; at 38.7 µM, active compounds read high

SMILES | inhibition
O=C(CNC(=O)C(c1ccccc1)c1ccccc1)N/N=C\c1ccc2c(c1)OCO2 | 66.2% (active)
CCCc1cc(=O)n2[nH]c(C)c(-c3ccc(Cl)cc3)c2n1 | -5.47%
COC(=O)C(=Nc1ccccc1)/C(C(=O)C(=O)N(C)c1ccccc1)=C(\O)c1ccc(Cl)cc1 | 127% (active)
COc1ccccc1-c1cc(C(=O)NCCCn2ccnc2)no1 | 24.1%
Cc1ccc(C(=O)N2CCC(n3nccc3NC(=O)Nc3cccc(F)c3)CC2)cn1 | -8.38%
Cc1ccc(OCCCC(=O)Nc2ccc(S(=O)(=O)Nc3cc(C)nc(C)n3)cc2)cc1 | 12.9%
Cc1c(C(=O)Nc2cccc(-c3nnc4n3CCCCC4)c2)oc2ccccc12 | 35%
CCC(C)N1C(=S)SC(C)(C)C1N(O)C(=O)NC1CCCCC1 (stereo unspecified) | -10.6%
CCOc1ccc(NC(=O)N(CC(C)C)CC(C)C)cc1 | 26.1%
CC(C)(C)C1CCC(=NNC(=O)c2cc(-c3ccccc3)n[nH]2)CC1 (stereo unspecified) | 5.96%
Cc1ccc(SC(=O)COc2ccc(C)c(C)c2)cc1 | -26.3%
Cc1csc(NC(=O)Nc2ccccc2[N+](=O)[O-])n1 | 67.7% (active)
CCCn1c(C(C)Nc2nc(-c3ccc(C)cc3)cs2)nc2cc(Cl)c(N3CCCCC3)cc21 (stereo unspecified) | -1.11%
OCCN1CCN(C(=S)c2ccc(-c3ccccc3)cc2)CC1 | 0.879%
O=C(C1CC(=O)N(C2CCCCC2)C1)N1CCN(c2ccccc2)CC1 (stereo unspecified) | 27.8%
Cc1occc1C(=O)NC1CCCN(Cc2ccc(CC(C)C)cc2)C1 (stereo unspecified) | -8.21%
COc1ccccc1C(=O)NC(CCSC)C(=O)NNC(=O)c1csc(N2CCOCC2)n1 (stereo unspecified) | -15.3%
COc1ccc(C2=NN(C(C)=O)C(c3ccccc3)C2)cc1 (stereo unspecified) | 26.2% (active)
CCCCCCC(O)(CCN1CCCCC1)c1ccccc1 (stereo unspecified) | -7.11%
Cc1ccc(C(=O)NCC(=O)OCc2nnc(-c3ccccc3)o2)cc1 | 9.19%
COc1ccc(N2CCN(C(=O)[C@@H](NC(=O)c3cc(OC)cc(OC)c3)C(C)C)CC2)cc1 | 2.67%
CC(C)c1ccc(C2C(C(=O)c3ccco3)=C(O)C(=O)N2CC2CCCO2)cc1 (stereo unspecified) | 1.66%
O=C(Nc1ccccc1N1CCCCC1)c1ccc2nccnc2c1 | -14.9%
CNC[C@H](CC1CCCCC1)NC[C@H](NCCC1CCCC1)[C@H](C)O | -0.811%

SMILES | inhibition
COc1ccccc1-n1cnc2cc(NS(=O)(=O)c3ccccc3)ccc21 | 60.3% (active)
Cc1ccc(-n2c(C)cc(/C=N\NC(=O)CC(=O)NC(C)C)c2C)cc1 | 21.4%
CN(CCC1CCOCC1)C(=O)CC1C(=O)NCCN1Cc1cccc(F)c1 (stereo unspecified) | -4.33%
CC(C)(C)OC(=O)N1CCC(C(=O)NNC(=O)c2ccc(Cl)cc2Cl)CC1 | 5.93%
NC(=O)C1CCN(C(=O)COc2cccc3cccnc23)CC1 | 33.9%
COC(=O)c1ccc(S(=O)(=O)N2CCc3ccccc3C2)cc1 | -1.69%
O=C(O)c1ccc(/C=N/NC(=O)c2ccc(Br)cc2)cc1 | 17.5%
O=C(c1ccc2c(c1)N(Cc1ccc(F)cc1)C(=O)c1ccccc1S2(=O)=O)N1CCN(c2ccccn2)CC1 | -2.78%
CC(C)CNC(=O)CC(NCC(C)C)C(=O)O (stereo unspecified) | -15%
Cc1ccc(C(=O)NC2CC(C)(C)NC(C)(C)C2)c(C)c1 | -6.82%
CCOC(=O)c1ccc(NC(=O)CNC(=O)c2ccco2)cc1 | -21.4%
Oc1ccc(N2CCN(C(=S)NCc3ccccc3)CC2)cc1 | 17.4%
COc1ccc(S(=O)(=O)NCCOc2ccccc2)cc1F | 21%
CCN(CC)S(=O)(=O)c1ccc(N2CCCC2)c(NS(=O)(=O)c2cccs2)c1 | 21%
CC(C)[C@H](NC(=O)OCc1ccccc1)C(=O)OCc1ccccc1 | 25.1%
COc1ccc(C2=NS(=O)(=O)N(C)C(C(=O)N3CCCCC3)=C2)cc1 | -2.94%
Cc1cccc(NC(=O)Nc2ccc3c(c2)OCO3)n1 | 76.3% (active)
Cc1ccc(N2CCN(C3=NC(=O)/C(=C\c4cccs4)S3)CC2)cc1 | -4.1%
CC(=O)Nc1ccc(NC(=O)C2CCCN(S(=O)(=O)c3ccc(Cl)cc3)C2)cc1 (stereo unspecified) | -4.09%
N#Cc1ccc(C(=O)Nc2cccc3cccnc23)c(F)c1 | -0.419%
COc1ccc(Cc2cc(-c3ccc(F)cc3)n[nH]c2=O)cc1 | 41.9% (active)
COc1cccc(C(=O)Nc2cc3c(cc2Br)OCCCO3)c1 | 95.9% (active)
Cc1ccc(-n2ncc3c2CC(C)(C)CC3NC(=O)CCc2cnn(C)c2)cc1 (stereo unspecified) | -4.16%
N#C/C(=C\c1cccnc1)C(=O)Nc1ccc(SC(F)F)cc1 | 36.4%

SMILES | inhibition
CCOc1ccc(CN2CCC(n3nccc3NC(=O)C3CC3)CC2)cc1CO | -3.78%
C/C(=N\NC(=O)Cc1ccc(Cl)cc1)c1ccccn1 | 13.2%
Clc1ccc(CN2CCCCCC2)cc1Cl | -3.6%
Cc1nc(Nc2ccc3c(c2)OCCO3)c2nnn(Cc3ccccc3Cl)c2n1 | 153% (active)
CCc1ccc(C(=O)NC(=S)Nc2ccccc2N2CCOCC2)cc1 | -5.58%
CN(Cc1ccccc1)C(=O)c1ccc(NC2=NC3CS(=O)(=O)CC3S2)cc1 (stereo unspecified) | -3%
Brc1ccc(-c2nnc(-c3ccccc3)o2)o1 | 71.5% (active)
O=C(CSc1nc(-c2ccco2)cc(C(F)(F)F)n1)NCc1cccs1 | -12.1%
Cc1ccc(-n2c(C)cc(/C=C(\C#N)C(=O)NCC3CCCO3)c2C)cc1 (stereo unspecified) | 108% (active)
COc1ccc(C(=O)Nc2nc(-c3ccc(S(=O)(=O)N4CCOCC4)cc3)cs2)cc1 | -8.19%
O=C(Cc1c(F)cccc1Cl)Nc1ncc([N+](=O)[O-])s1 | 75.5% (active)
CC/C(C)=N/Nc1nc2sc3c(c2c(=O)[nH]1)CC(C)(C)OC3 | 42.5% (active)
Cc1cccc(CNS(=O)(=O)c2ccc(-c3cnc(C4CC4)o3)cc2)c1 | 13.9%
CCC(=O)Nc1ccc(C(=O)Nc2cccc(OC)c2)cc1 | 108% (active)
CCC(=O)Nc1cccc(NC(=O)CSc2nnnn2C2CCCC2)c1 | -2.63%
COc1ccccc1N=Nc1c(O)[nH]c(=S)[nH]c1=O | 29.2% (active)
CC(C)C(=O)Nc1ccc2c(c1)oc1ccccc12 | 105% (active)
CC(NS(=O)(=O)c1ccc(Cl)cc1)C(=O)Nc1ccc2c(c1)OCCO2 (stereo unspecified) | -5.73%
COc1ccc(CNC(=O)/C(C#N)=C/c2cccc(OC)c2OC)cc1 | -10.4%
C/C(=N/NC(=S)Nc1ccccc1)c1ccc2c(c1)OCO2 | 67.4%
O=C(CC(c1ccccc1)c1ccccc1)NCC(O)c1ccc([N+](=O)[O-])cc1 (stereo unspecified) | -4.27%
O=C(Nc1nnc(SCc2ccccc2)s1)c1ccco1 | 55.6%
Brc1ccccc1C1N=C(c2ccccc2)NO1 (stereo unspecified) | 85.7% (active)
Cc1ccc(OCC(=O)Nc2ccc(N3CCN(C(=O)c4ccco4)CC3)cc2)c(C)c1 | -6.09%

SMILES | inhibition
CN(CC(=O)Nc1ccc(Cl)cc1)C(=O)CNC(=O)c1ccc2ccccc2c1 | 121% (active)
Cc1ccc(C(C(=O)NC2CCCC2)N(Cc2ccco2)C(=O)CCC(=O)Nc2ccccn2)cc1 (stereo unspecified) | -14.7%
CCN(CC)S(=O)(=O)c1ccc(C(=O)N2CCN(C3=NS(=O)(=O)c4ccccc43)CC2)cc1 | 16.6%
COc1ccc(S(=O)(=O)Nc2ccccc2C(=O)N2CCCC2)cc1C | 5.33%
COc1ccc(-n2cc(-c3ccccc3)c3c(=S)nc[nH]c32)cc1 | -14.3%
CC1CCN(Cc2nc(-c3ccc(Cl)cc3)no2)CC1 | 34.4%
Fc1ccc(/C=N/Nc2nc(-c3cccnc3)nc3ccccc23)cc1 | 47.7% (active)
Cn1nnc(NC(=O)CSc2ncn[nH]2)n1 | -18.1%
Cc1nn(CC(=O)Nc2ccc3c(c2)OCO3)c(C)c1[N+](=O)[O-] | -8.73%
COC(=O)c1ccc(COC(=O)c2cnccn2)cc1 | 5.86%
Cc1cc2nc(-c3ccc(NC(=O)c4cccnc4)cc3)oc2cc1C | 101% (active)
Cc1cccc(NC(=O)c2sc3nc4c(c(-c5ccco5)c3c2N)CCC4)c1 | -3.76%
O=C(NC(Cc1ccc(O)cc1)C(=O)O)/C(=C/c1ccccc1)NC(=O)c1ccccc1 (stereo unspecified) | 8.2%
COc1ccc(Cn2c(-c3ccc(Cl)cc3)c[n+]3ccccc23)cc1 | 96.6% (active)
CC1CCN(S(=O)(=O)c2nnc(NC(=O)COc3ccccc3F)s2)CC1 | 2.6%
COCCCN1C(=O)c2ccc(C(=O)OCC(=O)NCc3ccccc3OC)cc2C1=O | 9.09%
O=C(c1ccccc1)N1CCN(C(=O)c2cc3nc(-c4ccccc4)cc(C(F)(F)F)n3n2)CC1 | 3.38%
Cc1ccn(CCC(=O)N2c3ccccc3CC2C)n1 (stereo unspecified) | -3.39%
Cc1nc([N+](=O)[O-])cn1CC(=O)Nc1ccc(Cl)cc1 | -12.3%
Cc1ccc(NS(=O)(=O)c2ccc3c(c2)oc(=O)n3C)c(C)c1 | 0.571%
O=C(O)CCc1cccnc1 | -4.95%
Cc1ccccc1OC/C(O)=C(\C#N)c1nc2ccccc2[nH]1 | -10.2%
COc1ccc(NC(=O)c2ccco2)cc1NC(=O)c1ccc(C#N)cc1F | -2.14%
CCN1CCN(CCNC(=O)c2ccc3c(c2)NC(=O)/C(=C\c2ccc(OC)c(OC)c2)S3)CC1 | -8.25%
